Rows were chosen to be rich in hits. Some 2.4% of all compounds tested hit in one or more screens of this group.
ClpP mod: qHTS Assay for Activators of ClpP. Potency, µM (doses to about 57.5 µM), inactives show at the top dose activity change, negative = active. ATP-dependent Clp protease proteolytic subunit (Bacillus subtilis (strain 168)), P80244. purified B. subtilis ClpP, FRET peptide cleavage, 20 min. 340,000 tested, 1.9% active; active = well fitted falling curve with a large enough effect; inconclusive = small, poorly fitted or top-dose-only effect; inactive = no such curve, though single readings can be large or run the other way; note: the source files actives as falling curves though it sought activators and does not explain the sign; nearly all actives have a fitted effect of over 65% in size
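FRET quenching reversal measured ClpP activation: 10 microg/mL B. subtilis ClpP at pH 8 with the FRET-FV decapeptide, read at 430 nm after 320 nm excitation. The 20-min minus 0-min signal was scaled between DMSO/no-enzyme wells and ADEP (5.8 microM final).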
TDP1 block: qHTS Assay for Inhibitors of Tyrosyl-DNA Phosphodiesterase (TDP1) | Tyrosyl-DNA phosphodiesterase 1 (Homo sapiens), Q9NUW8 | recombinant TDP1, AlphaScreen DNA substrate cleavage | Potency, µM (doses to about 130 µM), for inactives: top-dose activity change, negative = inhibition, hits mostly inhibitors | 350,000 tested, 0.28% active | AID 485290, 2010; note: % is set by controls: 0 for no effect and ±100 for the full control effect; nearly all actives have a fitted effect of over 40% in size
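E. coli-derived human Tdp1, 1 nM final. Cpd preinc 15 min RT; substrate 15 nM final, 5 min RT; AS bead mix 10 ug/ml final, 10 min RT. Signal loss = tyrosine-FITC cleavage. No-enzyme wells = max signal.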
Rango release inh: qHTS Assay for Inhibitors of RanGTP induced Rango (Ran-regulated importin-beta cargo) - Importin beta complex dissociation. Potency, µM (top dose mostly 46.1 µM), for the others: at the top dose activity change, negative = inhibition. Snurportin-1 (Homo sapiens) + GTP-binding nuclear protein Ran (Homo sapiens) + Importin …. 340,000 tested, 0.071% active. Biochemical FRET Rango-importin beta, RanGTP-induced dissociation; calls by dose curve; note: % of control where 0% means no effect; nearly all actives have a fitted effect of over 45% in size
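Quantitative HTS using a FRET biosensor: 0.1 uM Rango, 0.25 uM importin beta, 0.6 uM Ran, 2 mM GTP, 0.2 uM RCC1 final, PBS with DTT, Tween-20 and BSA. Post-read taken 45 min after Ran addition.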
PTAP TSG101 blk: qHTS Assay for Iinhibitors of HIV-1 Budding by Blocking the Interaction of PTAP/TSG101. Fluorescence polarization, FITC-PTAP peptide / Tsg101 binding. Potency, µM (highest dose often 115 µM), without a hit: at the top dose activity change, negative = inhibition, usual class: inhibitors. Tumor susceptibility gene 101 protein (Homo sapiens), Q99816. 340,000 tested, under 10 active; active = well fitted inhibition curve with a large enough effect in the main read-out, with a control signal flat, not every such curve was filed as active; inconclusive = small, poorly fitted or top-dose-only effect, or effect the other way, or a change in a side signal; inactive = no such curve, though single readings can be large or run the other way; note: % of control where 0% means no effect
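Compounds were pin-transferred onto Tsg101 binding domain (10 uM final) in HEPES pH 7.5 buffer, then FITC-PTAP peptide was added at 50 nM final. After 20 min at RT, polarization reported peptide displacement across a qHTS concentration series.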
Rango complex inh: qHTS Assay for Inhibitors of Rango (Ran-regulated importin-beta cargo) - Importin beta complex formation; Importin subunit beta-1 (Homo sapiens), Q14974; Rango CFP/YFP FRET sensor + importin beta, 45 min; Potency, µM (series often up to 92.2 µM), inactives show top-dose inhibition of complex formation; 340,000 tested, 0.031% active; calls by dose curve;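 note: 0% = DMSO wells and 100% = buffer wells lacking importin beta; nearly all actives have a fitted effect of over 15% in size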
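FRET biosensor (snurportin 1 IBB flanked by EYFP and cerulean), 50 nM, with compound 5 min, then 0.125 microM importin beta in PBS, 1 mM DTT, 0.02% Tween-20, 0.1% BSA. CFP/YFP ratio read after 45 min at room temperature; pre-read flags interference.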
ALOX12 inh: Primary qHTS assay for inhibitors of human arachidonate 12S-lipoxygenase (ALOX12): Round 2; Polyunsaturated fatty acid lipoxygenase ALOX12 (Homo sapiens), P18054; purified 12hLO, xylenol orange hydroperoxide absorbance; Potency, µM (series often up to 108 µM), without a hit: at the highest dose activity change, negative = inhibition, usual class: inhibitors; 580,000 tested, 1.1% active; note: % is set by controls: 0 for no effect and ±100 for the full control effect
Target sequence (P18054 whole entry, looked up): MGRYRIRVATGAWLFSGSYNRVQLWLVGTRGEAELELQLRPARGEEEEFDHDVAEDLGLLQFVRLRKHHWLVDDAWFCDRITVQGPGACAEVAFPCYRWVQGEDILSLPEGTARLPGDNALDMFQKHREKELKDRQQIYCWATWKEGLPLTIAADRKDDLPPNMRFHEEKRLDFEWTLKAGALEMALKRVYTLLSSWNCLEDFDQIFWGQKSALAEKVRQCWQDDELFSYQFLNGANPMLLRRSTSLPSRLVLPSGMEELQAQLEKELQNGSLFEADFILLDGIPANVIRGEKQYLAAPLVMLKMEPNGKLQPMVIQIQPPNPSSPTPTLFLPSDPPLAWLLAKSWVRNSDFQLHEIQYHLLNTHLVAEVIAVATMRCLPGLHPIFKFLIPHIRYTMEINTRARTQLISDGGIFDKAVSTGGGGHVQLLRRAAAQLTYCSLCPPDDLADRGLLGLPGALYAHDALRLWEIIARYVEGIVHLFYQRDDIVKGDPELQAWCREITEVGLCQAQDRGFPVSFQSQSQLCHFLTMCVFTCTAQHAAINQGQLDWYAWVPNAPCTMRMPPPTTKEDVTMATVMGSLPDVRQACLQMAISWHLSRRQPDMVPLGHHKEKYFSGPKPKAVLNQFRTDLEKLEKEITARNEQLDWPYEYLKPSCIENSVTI
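Purified human 12hLO (150 nM final) in 25 mM Hepes, 0.01% Triton X-100, pH 7.0 was preincubated 15 min at room temperature with compound. Then 40 uM arachidonic acid was added, 30 min. Hydroperoxide was read by Fe-XO absorbance ratio 573/405 nm.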
* = called active by the depositor; ! = not active in a repeat; [ ] = another dose, or the depositor's remark. Unless noted, calls come from the whole dose curve; as a rule, active = well fitted curve in the direction sought with a large enough effect; inconclusive = small, poorly fitted or top-dose-only effect, or another doubt; inactive = no such curve, though single readings can be large; an effect the other way counts as inactive or inconclusive. Potency is the fitted concentration of half-maximal effect.

How did Cc1cccc(Nc2ccccc2C(=O)O)c1C do in these assays?
ClpP mod: 0%; TDP1 block: 0.011µM*!; Rango release inh: -4%; PTAP TSG101 blk: -3%; Rango complex inh: -1%; ALOX12 inh: 21%

Results for COc1ccc([C@H]2C[C@@H](O)[C@@H](O)[C@@H]2NC(=O)c2ccc(OC)c(OC)c2)cc1 ?
ALOX12 inh: 28%[176 µM]

Results for CCn1cc(CN2CCN(C(=O)c3ccco3)CC2)ccc1=O ?
ALOX12 inh: 95%

How did Cc1ccccc1CNC(=O)/C=C\C(=O)O do in these assays?
ClpP mod: -2%; TDP1 block: 5%; Rango release inh: 0%; PTAP TSG101 blk: -1%; Rango complex inh: 1%; ALOX12 inh: inconclusive

Results for O=C(NCCCn1ccnc1)c1cc(-c2ccncc2)nc2ccccc12 ?
TDP1 block: 3%; Rango release inh: 1%; PTAP TSG101 blk: 2%; Rango complex inh: 0%; ALOX12 inh: 4%

How did CSc1nnc(-c2sc3cc(C(F)(F)F)cnc3c2-c2ccccc2)n1C do in these assays?
ClpP mod: 32µM*; TDP1 block: 4%; Rango release inh: 2%; PTAP TSG101 blk: -5%; Rango complex inh: 3%; ALOX12 inh: 0%

Results for S=C(N/N=C/c1cccs1)NC1CC2CCC1C2 (stereo unspecified) ?
TDP1 block: 10%; Rango release inh: -2%; PTAP TSG101 blk: -5%; Rango complex inh: 0%; ALOX12 inh: inconclusive

How did C=C(C)CNC(=S)N/N=C1\CCCCc2ccccc21 do in these assays?
TDP1 block: -3%; Rango release inh: 0%; PTAP TSG101 blk: 1%; Rango complex inh: 0%; ALOX12 inh: 35µM*

How did COc1cc(OC)cc(-c2nc3cc(C)ccc3o2)c1 do in these assays?
ClpP mod: 25µM*; TDP1 block: -11%; Rango release inh: 1%; PTAP TSG101 blk: -11%; Rango complex inh: -4%; ALOX12 inh: -4%

What do the screens show for `C/C(=N\Nc1cccc2cccnc12)c1ccc(C)cc1`?
ClpP mod: 2%; TDP1 block: 8%; Rango release inh: -28%; PTAP TSG101 blk: -4%; Rango complex inh: inconclusive; ALOX12 inh: inconclusive

Results for CCOC(=O)C1=C(C)Nc2nc3ccccc3n2C1c1ccccc1 (stereo unspecified) ?
ClpP mod: 35µM*; TDP1 block: -1%; Rango release inh: 19%; PTAP TSG101 blk: -1%; Rango complex inh: 3%; ALOX12 inh: 15%

What do the screens show for `Oc1ccccc1C=Nc1ccccc1-c1nc2ccccc2[nH]1`?
ClpP mod: 28µM*; TDP1 block: 3%; Rango release inh: -27%; PTAP TSG101 blk: -2%; Rango complex inh: inconclusive; ALOX12 inh: -7%

What do the screens show for `CCCOc1ccc(/C=C/C(=O)Nc2ccc([N+](=O)[O-])cc2)cc1`?
ClpP mod: -3%; TDP1 block: 7%; Rango release inh: -26%; PTAP TSG101 blk: -1%; Rango complex inh: 1%; ALOX12 inh: 0%

How did CN1CCN(c2nc(-c3cccnc3)nc3ccccc23)CC1 do in these assays?
ClpP mod: 25µM*; TDP1 block: 6%; Rango release inh: -5%; PTAP TSG101 blk: -7%; Rango complex inh: 5%; ALOX12 inh: 2%

How did COc1ccccc1-c1cc(C(=O)O)c2ccc(C)c(C)c2n1 do in these assays?
ALOX12 inh: -22%

What do the screens show for `CCc1ccc(-c2cc(C(=O)N/N=C/c3ccccn3)[nH]n2)cc1`?
TDP1 block: 11%; Rango release inh: 13%; PTAP TSG101 blk: -3%; Rango complex inh: 0%; ALOX12 inh: 6%

How did O=C(CN1C(=O)NC(c2ccc(Cl)cc2)C2=C1COC2=O)Nc1ccc(C(F)(F)F)cc1 (stereo unspecified) do in these assays?
ALOX12 inh: 8.9µM*

What do the screens show for `COC(=O)c1sc(-c2ccccc2)cc1NC(=O)Nc1ccc(F)cc1`?
ClpP mod: 32µM*; TDP1 block: 5%; ALOX12 inh: -11%

What do the screens show for `COc1ccc(-c2cc(C(F)(F)F)nc(SCCC(=O)NC(C)C)n2)cc1`?
ALOX12 inh: 15%

Results for CSC1=N/C(=C\c2ccc(C)o2)C(=O)S1 ?
ClpP mod: -1%; TDP1 block: -6%; Rango release inh: -1%; PTAP TSG101 blk: -11%; Rango complex inh: -4%; ALOX12 inh: 45µM*

What do the screens show for `CC1(C(=O)N(CC(=O)NC2CCCC2)Cc2ccccc2)CC(=O)N=C2C=CC=CN21` (stereo unspecified)?
TDP1 block: 4%; Rango release inh: 2%; PTAP TSG101 blk: -1%; Rango complex inh: 0%; ALOX12 inh: 10%

What do the screens show for `CCOC(=O)C1=C(Cc2ccc(C)cc2)C(=O)c2ccccc2C1=O`?
TDP1 block: 7%; ALOX12 inh: 11µM*

How did O=C(NC1CCN(C(=O)N2CC3CC(C2)[C@H]2CCCC(=O)N2C3)CC1)C1CC=CC1 (stereo partly specified) do in these assays?
ALOX12 inh: 22%

Results for COc1cc(CN(C(=O)COc2c(C)cccc2C)c2ccccn2)cc(OC)c1OC ?
ALOX12 inh: 4%

Results for CCc1cc(C(c2ccccc2OC)N2CCN(C)CC2)c(NC(=O)c2ccco2)s1 (stereo unspecified) ?
ALOX12 inh: 40µM*
